Records with an inconclusive call do not appear. The source made the active and inactive calls. Unless noted, calls follow the shape of the dose curve; as a rule, active = well fitted curve in the direction sought with a large enough effect; inconclusive = small, poorly fitted or top-dose-only effect, or another doubt; inactive = no such curve, though single readings can be large; an effect the other way counts as inactive or inconclusive.
How the values were obtained:
[1] = target: Cytochrome P450 2C19 (Homo sapiens) (UniProt P33261); test: qHTS Assay for Inhibitors and Substrates of Cytochrome P450 2C19 (AID 899); also: nearly all actives have a fitted effect of over 60% in size; also: potency is read from the fitted curve at half-maximal effect
Sequence of Cytochrome P450 2C19 (Homo sapiens) (P33261 whole entry, looked up): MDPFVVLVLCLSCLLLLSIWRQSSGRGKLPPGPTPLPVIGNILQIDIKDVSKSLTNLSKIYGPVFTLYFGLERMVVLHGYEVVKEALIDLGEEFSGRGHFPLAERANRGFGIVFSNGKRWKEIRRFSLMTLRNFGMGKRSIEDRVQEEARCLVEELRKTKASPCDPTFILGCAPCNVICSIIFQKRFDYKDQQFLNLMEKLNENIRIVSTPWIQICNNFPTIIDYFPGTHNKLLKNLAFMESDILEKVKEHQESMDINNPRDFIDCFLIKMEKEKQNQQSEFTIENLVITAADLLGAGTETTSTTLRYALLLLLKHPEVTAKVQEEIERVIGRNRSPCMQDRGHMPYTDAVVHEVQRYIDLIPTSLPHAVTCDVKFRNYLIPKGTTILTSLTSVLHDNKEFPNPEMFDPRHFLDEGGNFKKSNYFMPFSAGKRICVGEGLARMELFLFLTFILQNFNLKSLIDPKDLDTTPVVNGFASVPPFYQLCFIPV
Method in brief: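 Reactions contain 5nM enzyme, 10uM Luciferin-H EGE (KM) and 50mM KPO4; compound preincubates 10 min at 37C, NADPH regeneration starts turnover for 60 min. Luminescence after detection reagent gives activity.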

[2] = S16 Schwann cell PMP22 intronic element beta-lactamase assay (AID 624044; calls by dose curve; also: nearly all actives have a fitted effect of over 15% in size)
Method in brief: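 Rat S16 Schwann cells with beta-Lac driven by a PMP22 intronic element, compound-treated 24 h at 37 °C. LiveBLAzer FRET B/G read: 460 nm normalized to potassium clavulanate vs DMSO; 535 nm FRET as viability; concentration-effect curves classified.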

CP194 = test: qHTS profiling for inhibitors of Plasmodium falciparum proliferation (AID 504749); also: nearly all actives have a fitted effect of over 60% in size; details: P. falciparum in erythrocytes, SYBR Green DNA, 72 h; series mostly up to 12.8 µM
Method in brief: (§1)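 Infected RBCs, 0.3% parasitemia/2.5% Hct final; cpd 72 h, 37 C, 5% CO2; lysis buffer with saponin/triton/SYBR Green I, o/n RT dark; FI 485/535; norm. to artemisinin (0.29 uM) and DMSO.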

CP201 = test: as above; details: P. falciparum in erythrocytes, SYBR Green DNA, 72 h; series mostly up to 12.8 µM
Method in brief: as §1

CP211 = test: as above; details: P. falciparum in erythrocytes, SYBR Green DNA, 72 h; series mostly up to 12.8 µM
Method in brief: as §1

CP215 = test: as above; details: P. falciparum in erythrocytes, SYBR Green DNA, 72 h; series mostly up to 12.8 µM
Method in brief: as §1

CP237 = test: as above; details: P. falciparum in erythrocytes, SYBR Green DNA, 72 h; series mostly up to 12.8 µM
Method in brief: as §1

CP291 = test: as above; details: P. falciparum in erythrocytes, SYBR Green DNA, 72 h; series mostly up to 12.8 µM
Method in brief: as §1

CP315 = test: as above; details: P. falciparum in erythrocytes, SYBR Green DNA, 72 h; series mostly up to 12.8 µM
Method in brief: as §1

DFO2036 = test: as above; details: P. falciparum in erythrocytes, SYBR Green DNA, 72 h; series mostly up to 12.8 µM
Method in brief: as §1

DIV17 = test: as above; details: P. falciparum in erythrocytes, SYBR Green DNA, 72 h; series mostly up to 12.8 µM
Method in brief: as §1

GB4 = test: as above; details: P. falciparum in erythrocytes, SYBR Green DNA, 72 h; series mostly up to 12.8 µM
Method in brief: as §1

PC26 = test: as above; details: P. falciparum in erythrocytes, SYBR Green DNA, 72 h; series mostly up to 12.8 µM
Method in brief: as §1

W2 = test: as above; details: P. falciparum in erythrocytes, SYBR Green DNA, 72 h; series mostly up to 12.8 µM
Method in brief: as §1

[3] = target: Cytochrome P450 3A4 (Homo sapiens) (UniProt P08684); test: qHTS Assay for Activators of Cytochrome P450 3A4 (AID 885); also: nearly all actives have a fitted effect of over 65% in size
Sequence of Cytochrome P450 3A4 (Homo sapiens) (P08684 whole entry, looked up): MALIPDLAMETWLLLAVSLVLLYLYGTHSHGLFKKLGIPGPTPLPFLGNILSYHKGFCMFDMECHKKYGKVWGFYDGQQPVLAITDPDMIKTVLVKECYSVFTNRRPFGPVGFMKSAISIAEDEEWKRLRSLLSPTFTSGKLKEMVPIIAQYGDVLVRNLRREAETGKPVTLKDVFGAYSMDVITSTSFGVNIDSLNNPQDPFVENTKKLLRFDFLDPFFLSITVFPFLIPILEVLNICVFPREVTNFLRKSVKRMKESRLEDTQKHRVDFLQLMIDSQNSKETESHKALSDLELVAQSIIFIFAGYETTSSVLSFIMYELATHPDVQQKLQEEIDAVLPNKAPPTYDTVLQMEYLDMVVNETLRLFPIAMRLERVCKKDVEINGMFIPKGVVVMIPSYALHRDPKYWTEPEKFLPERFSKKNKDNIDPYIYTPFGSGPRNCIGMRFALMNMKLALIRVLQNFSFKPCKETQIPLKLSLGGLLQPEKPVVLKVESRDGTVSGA
Method in brief: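 Quantitative HTS format: compounds preincubated with 20nM human CYP3A4 and Luciferin-PPXE substrate at KM, reaction started by NADPH regeneration, stopped after 60 min, luciferase luminescence read 20 min later.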

[4] = S16 Schwann cell viability assay (CellTiter-Glo assay) (AID 624031);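 also: cellular ATP luminescence as a viability measure; nearly all actives have a fitted effect of over 70% in size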
Method in brief: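 Untransfected S16 rat Schwann cells; compound 24 h, 37 °C/5% CO2; CellTiter-Glo ATP luminescence. % activity vs no-cell wells and DMSO controls (0%); concentration-effect curves classed by r2, response magnitude, activity.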

P94_40 = test: qHTS profiling for inhibitors of Plasmodium falciparum proliferation (AID 504749); also: nearly all actives have a fitted effect of over 60% in size; details: P. falciparum in erythrocytes, SYBR Green DNA, 72 h; series mostly up to 12.8 µM
Method in brief: as §1

[5] = target: Cytochrome P450 2C9 (Homo sapiens) (UniProt P11712); test: qHTS Assay for Inhibitors and Substrates of Cytochrome P450 2C9 (AID 883); also: nearly all actives have a fitted effect of over 60% in size
Sequence of Cytochrome P450 2C9 (Homo sapiens) (P11712 whole entry, looked up): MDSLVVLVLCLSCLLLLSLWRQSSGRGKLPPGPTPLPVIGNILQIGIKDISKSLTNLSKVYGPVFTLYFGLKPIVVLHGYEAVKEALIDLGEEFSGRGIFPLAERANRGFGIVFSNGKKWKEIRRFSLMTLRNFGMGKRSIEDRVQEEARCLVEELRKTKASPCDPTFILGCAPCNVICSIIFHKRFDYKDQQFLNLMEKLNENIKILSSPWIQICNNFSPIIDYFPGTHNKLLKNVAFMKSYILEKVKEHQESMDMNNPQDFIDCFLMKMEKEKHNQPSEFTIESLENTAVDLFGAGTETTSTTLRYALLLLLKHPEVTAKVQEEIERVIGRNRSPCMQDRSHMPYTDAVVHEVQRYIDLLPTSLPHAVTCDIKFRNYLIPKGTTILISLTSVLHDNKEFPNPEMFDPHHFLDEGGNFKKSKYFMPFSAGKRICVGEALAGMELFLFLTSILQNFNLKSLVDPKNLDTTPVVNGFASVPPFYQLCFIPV
Method in brief: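 Turnover of Luciferin-H (100uM, KM) by 10nM human CYP2C9 was measured over 60 min at 37C with NADPH regeneration; inhibitors and some substrates reduce luminescence. Data normalized to sulphaphenazole 57uM.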

[6] = target: Cytochrome P450 2D6 (Homo sapiens) (UniProt P10635); test: qHTS Assay for Inhibitors and Substrates of Cytochrome P450 2D6 (AID 891)
Sequence of Cytochrome P450 2D6 (Homo sapiens) (P10635 whole entry, looked up): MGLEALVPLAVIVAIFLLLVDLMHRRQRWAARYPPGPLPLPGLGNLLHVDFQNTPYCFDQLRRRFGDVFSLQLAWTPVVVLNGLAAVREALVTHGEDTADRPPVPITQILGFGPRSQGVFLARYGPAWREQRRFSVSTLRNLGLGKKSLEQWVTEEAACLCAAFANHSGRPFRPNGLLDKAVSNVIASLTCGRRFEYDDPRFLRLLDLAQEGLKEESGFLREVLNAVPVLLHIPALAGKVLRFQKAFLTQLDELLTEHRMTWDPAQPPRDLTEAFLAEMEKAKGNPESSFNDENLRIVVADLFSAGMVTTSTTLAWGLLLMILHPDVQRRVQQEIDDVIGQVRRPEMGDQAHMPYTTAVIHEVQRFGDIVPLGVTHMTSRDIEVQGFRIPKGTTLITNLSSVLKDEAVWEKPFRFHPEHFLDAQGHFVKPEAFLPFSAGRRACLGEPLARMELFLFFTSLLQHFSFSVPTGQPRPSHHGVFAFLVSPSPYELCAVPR
Method in brief: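 Human CYP2D6 (5 nM) with 30 uM Luciferin-ME EGE (at Km) in 100 mM KPO4, compound preincubated 10 min, then NADPH regeneration system for 60 min at room temperature. Luciferin read by luminescence; normalized to 1.43 uM quinidine.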

[7] = target: Cytochrome P450 3A4 (Homo sapiens) (UniProt P08684); test: qHTS Assay for Inhibitors and Substrates of Cytochrome P450 3A4 (AID 884); also: potency is read from the fitted curve at half-maximal effect; nearly all actives have a fitted effect of over 50% in size
Method in brief: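 20 nM human CYP3A4 with 25 uM Luciferin-PPXE (at KM) in 200 mM KPO4, preincubated 10 min with compound; NADPH regeneration started a 60 min RT reaction. Luciferin detected by luminescence, normalized to 57 uM ketoconazole as full inhibition.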

Measured: Potency

C#C[C@@]1(O)CC[C@@H]2[C@@H]3CCC4=C(CCC(=O)C4)[C@H]3CC[C@]21C
active: [1] 63.1 nM

C[C@@]12CC[C@H]3[C@@H](CCC4=CC(=O)CC[C@]43C)[C@H]1CC[C@H]2C(=O)CO
not listed: [1] | [3] | [4] | P94_40 | [5] | [6] | [7]
inactive: all other assays above

CC(=O)[C@@]1(O)CC[C@H]2[C@H]3C[C@@H](C)C4=CC(=O)C=C[C@]4(C)[C@@]3(F)[C@@H](O)C[C@]21C
not listed: [1] | [2] | DFO2036 | PC26 | W2 | [5] | [6] | [7]
inactive: all other assays above

CN1C(=O)C[C@H](c2ccccc2)C1=O
not listed: [1] | CP237 | [3] | [4] | [5] | [6] | [7]
inactive: all other assays above

CC(=O)N(C[C@@H](C)C(=O)O)c1c(I)cc(I)c(N)c1I
inactive: [5] | [4] | [2] | CP237 | DFO2036 | P94_40

O=C(Nc1ccccc1)OC[C@H](CN1CCCCC1)OC(=O)Nc1ccccc1
active: [6] 398 nM
not listed: [1] | [2] | CP237 | W2 | [3] | [5] | [7]
inactive: all other assays above

COCC(=O)Nc1c(I)c(C(=O)NC[C@@H](O)CO)c(I)c(C(=O)N(C)C[C@@H](O)CO)c1I
not listed: [1] | [3] | [5] | [6] | [7]
inactive: all other assays above

C[N+]1(C)C[C@@H](O)C[C@@H]1C(=O)[O-]
inactive: [1]

Cc1ccc(S(=O)(=O)NC(=O)NN2C[C@H]3CCC[C@@H]3C2)cc1
not listed: [1] | [2] | DFO2036 | [3] | [5] | [6] | [7]
inactive: all other assays above

C[C@@H](C(=O)O)c1ccc(C(=O)c2ccccc2)s1
active: [1] 3980 nM
not listed: [2] | [5] | [6] | [7]
inactive: all other assays above

CC[C@H](CO)NCCN[C@@H](CC)CO
not listed: [1] | [2] | [3] | [4] | [6] | [7]
inactive: all other assays above

Cc1noc(C)c1-c1nc(Nc2ccncc2)c2ccccc2n1
active: [7] 316 nM
inactive: [3]

CN(C)c1ccc(-c2nccc(NCc3ccccc3)n2)cc1
inactive: [3]
active: [7] 7940 nM | [6] 3160 nM

From PubChem BioAssay (NCATS)
